These results are taken from PubChem BioAssay (NCI).

The panel holds about 83,000 compounds, 20% with a hit somewhere; the sample as a whole holds those more often.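 Interpretation: 100, growth as untreated; towards 0, rising growth inhibition; 0, no net growth; 0 to -100, cell death. Compounds scoring below 10 were considered active.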 Unmarked numbers belong to inactive results. Active and inactive are the calls of the source.

Test systems include SR leukemia; RPMI-8226 leukemia; OVCAR-8 ovarian; OVCAR-5 ovarian; OVCAR-4 ovarian; SK-OV-3 ovarian; IGROV1 ovarian; OVCAR-3 ovarian; HS 578T breast; NCI/ADR-RES ovarian.
What all share (assay): NCI-60 one-dose screen, 48 h (100 = growth as untreated, 0 = no growth, -100 = all killed)
Common to all, as to details: 10 µM unless noted

As to `O=C(CSc1nc2ccccc2c(=O)n1CCc1ccccc1)Nc1ccc(S(=O)(=O)Nc2ccc(Cl)nn2)cc1`, the growth in the assay with SR leukemia was 95.9%; with RPMI-8226 leukemia it was 102%; with OVCAR-8 ovarian, 92%; with OVCAR-5 ovarian, 95.8%; in the assay with OVCAR-4 ovarian, 93.1%; in the assay with SK-OV-3 ovarian, 94.1%. Moreover, the growth was 95.6% with IGROV1 ovarian, 98.8% in the assay with OVCAR-3 ovarian, 97.1% in the assay on HS 578T breast and 91.7% in the assay with NCI/ADR-RES ovarian.
As to `CCNCCOc1ccc(/C(=C(/CC)c2ccc(Cl)cc2)c2ccc(OCCCN(C)C)cc2)cc1`, the growth was -36.8% (active) with SR leukemia; -36.2% (active) in the assay with RPMI-8226 leukemia; -81.7% (active) in the assay with OVCAR-8 ovarian; -93% (active) with OVCAR-5 ovarian; -88% (active) with OVCAR-4 ovarian; -93.8% (active) in the assay with SK-OV-3 ovarian. Besides, the growth in the assay on IGROV1 ovarian was -82.3% (active); with OVCAR-3 ovarian it was -77.4% (active); in the assay on HS 578T breast it was -51.1% (active); in the assay with NCI/ADR-RES ovarian, -82.5% (active).
As for `CCCCCN1C(=O)/C(=c2\sc3n(c2=O)C2C(NN=3)N(CC)C(=O)N2CC)c2cccc(C)c21` (stereo not given), the growth is 13.6% with SR leukemia; 39.1% with RPMI-8226 leukemia; 73.3% in the assay on OVCAR-8 ovarian; 72.4% in the assay on OVCAR-5 ovarian; 52.1% in the assay on OVCAR-4 ovarian; 89.3% with SK-OV-3 ovarian. For the same molecule, the growth in the assay on IGROV1 ovarian is 44.8%; in the assay with OVCAR-3 ovarian, 32.9%; with HS 578T breast, 34.3%; in the assay with NCI/ADR-RES ovarian, 30.7%.
Regarding `Cc1ccc(S(=O)(=O)NCCCNc2nc(Nc3ccc(N4CCN(C)CC4)cc3)nc3ccsc23)cc1`, the growth is 4.16% (active) in the assay with SR leukemia; 6.57% (active) in the assay with RPMI-8226 leukemia; 40% with OVCAR-8 ovarian; 73.9% in the assay on OVCAR-5 ovarian; 23.7% with OVCAR-4 ovarian; 117% in the assay on SK-OV-3 ovarian. For the same molecule, the growth is 57.1% in the assay with IGROV1 ovarian, 14.6% in the assay with OVCAR-3 ovarian, 44% with HS 578T breast and 70.4% in the assay on NCI/ADR-RES ovarian.
In the case of `Nc1ncc(-c2ccc3ncnc(NCc4ccccc4)c3c2)cn1`, the growth in the assay with SR leukemia was 42.2%; in the assay on RPMI-8226 leukemia, 31.5%; in the assay on OVCAR-8 ovarian it was 54.3%; in the assay with OVCAR-5 ovarian, 36.7%; in the assay on OVCAR-4 ovarian, 57.8%; with SK-OV-3 ovarian, 39.5%. Also, the growth with IGROV1 ovarian was -8.67% (active); with OVCAR-3 ovarian it was 45.9%; in the assay on HS 578T breast, 14.7%; in the assay on NCI/ADR-RES ovarian, 69%.
Take `COc1cc(C(=O)c2cc(C(C)=O)c3ccc(C)cn23)cc(OC)c1OC`: the growth in the assay on SR leukemia is 26.9%; with RPMI-8226 leukemia it was 54.6%; with OVCAR-8 ovarian, 50.6%; in the assay with OVCAR-5 ovarian it was 59.5%; with OVCAR-4 ovarian it was 79.7%; in the assay on SK-OV-3 ovarian it was 77.4%. The growth in the assay with IGROV1 ovarian was 41.9%; in the assay on OVCAR-3 ovarian, 28%; with HS 578T breast it was 59%; with NCI/ADR-RES ovarian, 18.4%.
Regarding `CC(=C(c1ccc(OCCCN(C)C)cc1)c1ccc(OCCCN(C)C)cc1)c1ccc(Cl)cc1`, the growth in the assay with SR leukemia was 21.7%; in the assay with RPMI-8226 leukemia it was 79.3%; in the assay with OVCAR-8 ovarian, 100%; in the assay on OVCAR-5 ovarian it was 100%; in the assay with OVCAR-4 ovarian, 108%; with SK-OV-3 ovarian, 103%. Also, the growth in the assay on IGROV1 ovarian was 87.1%; in the assay with OVCAR-3 ovarian, 91.1%; in the assay with HS 578T breast, 81.8%; in the assay on NCI/ADR-RES ovarian, 95.2%.
`CC(C)(C)Nc1nc2c(OCCc3ccccc3)cccn2c1-c1ccc([N+](=O)[O-])cc1`: the growth in the assay on SR leukemia was 52%; in the assay with RPMI-8226 leukemia, 43.1%; with OVCAR-8 ovarian, 64%; in the assay with OVCAR-5 ovarian, 67.3%; with OVCAR-4 ovarian, 42.3%; in the assay with SK-OV-3 ovarian, 76.5%. In addition, the growth is 56.9% in the assay with IGROV1 ovarian, 50.6% in the assay with OVCAR-3 ovarian, 78.3% in the assay with HS 578T breast and 51.6% in the assay on NCI/ADR-RES ovarian.
For `O=C(CSc1nc2ccccc2c(=O)n1-c1ccc(S(=O)(=O)Nc2ccc(Cl)nn2)cc1)Nc1ccc(S(=O)(=O)Nc2ccc(Cl)nn2)cc1`, the growth in the assay on SR leukemia was 87.3%; in the assay with RPMI-8226 leukemia it was 108%; in the assay on OVCAR-8 ovarian, 103%; with OVCAR-5 ovarian, 103%; in the assay with OVCAR-4 ovarian, 101%; in the assay with SK-OV-3 ovarian, 105%. The growth in the assay with IGROV1 ovarian is 107%; with OVCAR-3 ovarian it was 108%; with HS 578T breast, 106%; in the assay on NCI/ADR-RES ovarian it was 103%.
On to `Cc1ccc(NC(=O)Nc2nc3ccc([N+](=O)[O-])cc3s2)cc1`, for which the growth was 20.3% in the assay on SR leukemia; 2.09% (active) with RPMI-8226 leukemia; 12.8% in the assay with OVCAR-8 ovarian; 10.3% with OVCAR-5 ovarian; -6.09% (active) with OVCAR-4 ovarian; -12.4% (active) in the assay with SK-OV-3 ovarian. Besides, the growth with IGROV1 ovarian was 16.8%; with OVCAR-3 ovarian, -0.465% (active); in the assay with HS 578T breast it was 15.2%; in the assay with NCI/ADR-RES ovarian, 2.65% (active).
Regarding `C#C[C@]1(O)CC[C@H]2[C@@H]3CC=C4c5sc(Nc6ccc(C)cn6)nc5CC[C@]4(C)[C@H]3CC[C@@]21C`, the growth was -15% (active) in the assay on SR leukemia; -32% (active) in the assay on RPMI-8226 leukemia; 25.3% in the assay on OVCAR-8 ovarian; 22.2% with OVCAR-5 ovarian; 42.8% in the assay with OVCAR-4 ovarian; -44.8% (active) with SK-OV-3 ovarian. Moreover, the growth with IGROV1 ovarian is 29.4%; in the assay with OVCAR-3 ovarian, 34%; in the assay with HS 578T breast it was -11.9% (active); in the assay on NCI/ADR-RES ovarian, 20.3%.
As for `NC1[C@H]2CN(c3cnc(C(=O)Nc4cc(F)cc5cccnc45)cn3)C[C@@H]12` (stereo not given in full), the growth was 8.36% (active) in the assay with SR leukemia; 68.9% with RPMI-8226 leukemia; 87.7% in the assay on OVCAR-8 ovarian; 77.3% in the assay on OVCAR-5 ovarian; 17.4% in the assay on OVCAR-4 ovarian; 93.2% with SK-OV-3 ovarian. The growth in the assay with IGROV1 ovarian was 29.4%; in the assay on OVCAR-3 ovarian, 2.08% (active); in the assay on HS 578T breast, 77.2%; in the assay with NCI/ADR-RES ovarian it was 85.3%.
As for `CCOC(=O)c1cccc(NC2=C(Cl)C(=O)C(C)=C(C)C2=O)c1`, the growth with SR leukemia is 27.7%; in the assay on RPMI-8226 leukemia, 26.8%; in the assay with OVCAR-8 ovarian, 98.8%; with OVCAR-5 ovarian, 105%; in the assay with OVCAR-4 ovarian it was -4.17% (active); in the assay on SK-OV-3 ovarian, 107%. Besides, the growth in the assay on IGROV1 ovarian is 32.2%; in the assay with OVCAR-3 ovarian it was 99.8%; with HS 578T breast, 95.9%; with NCI/ADR-RES ovarian, 102%.
`CCOC(=O)c1c(NC(=O)c2ccc(C(F)(F)F)cc2)sc2c(CN3CCN(C)CC3)c(O)ccc12`: the growth with SR leukemia is -56.9% (active); with RPMI-8226 leukemia, -42% (active); with OVCAR-8 ovarian, -56.2% (active); in the assay on OVCAR-5 ovarian it was -52.6% (active); in the assay on OVCAR-4 ovarian, -53.8% (active); in the assay on SK-OV-3 ovarian it was -4.72% (active). For the same molecule, the growth in the assay on IGROV1 ovarian is -82.7% (active); in the assay with OVCAR-3 ovarian, -68.9% (active); in the assay on HS 578T breast, -17.8% (active); in the assay on NCI/ADR-RES ovarian, -63.2% (active).
